About 83,000 compounds went through this panel and 20% of them were active in at least one assay; those are over-represented in the sample as a whole.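 Cell lines were cultured in 96-well plates, exposed to a single compound concentration, and assessed for percent growth 48 hours later.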 Unmarked numbers belong to inactive results. Activity calls are given as the source filed them.

The assay concerns SK-MEL-2 melanoma. The experiment in a line: NCI-60 one-dose screen, 48 h (100 = growth as untreated, 0 = no growth, -100 = all killed). Conditions: 10 µM unless noted. The method, then: Growth inhibition of the SK-MEL-2 human tumor cell line is measured as a screen for anti-cancer activity. Cells are grown in 96 well plates and exposed to the test compound for 48 hours. Compounds are tested at a single concentration, which is 10^-5 M for most compounds. The reported endpoint is percent growth (GI% or GIPRCNT), where numbers from 0 - 100% represent growth inhibition, and numbers from -100% - 0 represent cell death. For example, a value of 40 represents 60% growth inhibition. A value of 0 means no net growth occurred over the course of the experiment. A value of -40 indicates 40% of cells at the beginning of the experiment died by the end of the experiment. A value of -100 means all cells are dead at the end of the experiment.
NCI-60 Human Tumor Cell Lines Screen was performed using the standard one-dose NCI protocol, which is described in more detail at https://dtp.cancer.gov/discovery_development/nci-60/default.htm.
Compounds with GIPRCNT values below 10 were considered active. Activity score was based on GIPRCNT using the following formula: […]
Score is 0 for GIPRCNT values of 100 or above, 50 for GIPRCNT values of 0, and 100 for GIPRCNT values of -100.
With `Cc1cccc2c3c(sc12)C(c1ccc(Cl)cc1)C(C#N)=C(N)O3` (stereo not given), the growth was 45.7%.
In the case of `O=C(Nc1ccc(Br)cc1F)c1cc(Br)ccc1O` it was -25.4% (active); in that of `Cc1ccc2c(n1)C(=O)C(Cl)=C(Nc1ccccc1C(C)C)C2=O`, 64%.
Regarding `COc1ccc2sc3c(NCCO)nc4ccccc4c3c(=O)c2c1`, the growth is 107%.
To `COc1ccc2c(c1)c(-c1ccc(-c3cn(C)c4ccc(OC)cc34)o1)cn2C` belongs 45%; to `O=C1COCCN1c1ccc(NCc2cn(C(=O)c3ccc(Cl)cc3)c3ccccc23)cc1`, 61.5%; to `Clc1ccc2c(c1)N(CCCN1CCCC1)c1ccccc1S2`, 74%.
As to `NS(=O)(=O)c1ccc(N=Nc2ccc(-c3nn4cc(-c5ccccc5)nc4s3)cc2)cc1`, the growth was 99.4%.
In the case of `COc1cc(C)c(Cc2cnc(N)nc2N)cc1OC` it was 87%; in that of `O=C(N/N=C/[C@H](O)[C@@H](O)[C@@H](O)[C@H](O)CO)c1ccc(NC(=O)c2cccnc2)cc1`, 109%.
To `CCCCCCN(CCCCCC)c1ccc(/C=C2/SC(=O)NC2=O)c(C)c1` belongs 83%.
To `Cc1nc2cnc(N)c(C#Cc3cncc(C(=O)Nc4ccc(CN5CCN(C)CC5)c(C(F)(F)F)c4)c3)c2nc1C` belongs -33.9% (active); to `Cn1cc(-c2cc3ncnc(Nc4ccc(CC(=O)Nc5cc(C(C)(C)C)on5)cc4)c3s2)cn1`, 14%.
In the case of `COc1cc2cc(Oc3ccc(NC(=O)Nc4ccc(Cl)c(Cl)c4)cc3)c(C)nc2cc1OCCN1CCOCC1`, the growth was 107%.
For the molecule `CC1Cc2ccccc2N1NC(=O)c1ccc(Cl)c(S(N)(=O)=O)c1` (stereo not given), the growth was 99.4%.
In the case of `CN1C(=O)CNC(=O)[C@H](NC(=O)c2nc3ccccc3cc2O)CSSC[C@H]1C(=O)NCCc1nc2ccccc2cc1O` it was -17.1% (active); in that of `Cc1ccc(-c2nc(N3CCN(CC(=O)Nc4ccc(Cl)c(C(F)(F)F)c4)CC3)c3ccccc3n2)cc1`, 110%; in that of `COC(=O)c1ccc2[nH]c(O)c(C(=Nc3ccc(N(C)C(=O)CN4CCN(C)CC4)cc3)c3ccccc3)c2c1`, -4.99% (active).
`COc1ccc(/C=C(/C#N)n2nnc3cccc(F)c32)cc1`: the growth was -10.4% (active).
In the case of `CCCCC[C@H](O)C/C=C1/C(=O)C=C[C@@H]1C/C=C\CCCC(=O)OC` it was 89.2%; in that of `Cc1nn(-c2ccccc2)c2c1N=c1s/c(=C\c3ccc(C(F)(F)F)cc3)c(=O)n1CN2`, 47.1%; in that of `COc1ccc(C(Cc2ccccc2)NCCN2CCOCC2)cc1` (stereo not given), 95.9%.
In the case of `O=C(O)C(c1ccccc1)N1C(=O)CSC1=S` (stereo not given) it was 102%; in that of `CCN(CC)c1ccc(C2=NN(C(C)=O)C(c3cc(OC)c(OC)c(OC)c3)C2)cc1` (stereo not given), 31.8%.
To `CN1CCN(c2ccc(-c3cc4c(Nc5ccc(F)c(Cl)c5)ncnn4c3)cc2)CC1` belongs 103%.
Regarding `COc1ccc(C(=O)/C=C/c2sc(Cl)nc2Cl)cc1`, the growth is 39.8%.
With `CC(C)C(=O)Nc1ccc(-c2nc(-c3cccc(OCCN4CCOCC4)c3)c(-c3ccnc(Br)c3)[nH]2)cc1`, the growth is 36.2%.
To `C(=N/Nc1ncnc2nc[nH]c12)/c1ccccn1` belongs 71.5%; to `Cc1nc2ccccc2n1CC1C(=O)NC(=O)NC1=O`, 120%; to `O=c1c2cc(F)ccc2sc2c(N3CCNCC3)nc3ccc(F)cc3c12`, 90.5%.
In the case of `Cc1ccc(NC2=C(Cl)C(=O)c3nc(C)ccc3C2=O)cc1` it was -23.8% (active); in that of `CNC(C)[C@H]1CCC2C3CCC4C[C@@H](N(C)C(=O)c5ccccc5)CC[C@]4(C)C3CC[C@@]21C` (stereo not given in full), 38.7%; in that of `COc1cccc(-c2nc(-c3ccc(NC(=O)OC(C)C)cc3)[nH]c2-c2ccnc(Br)c2)c1`, 25.6%.
To `O=C(N/N=C/c1ccc(Cl)cc1)c1ccc(C(F)(F)F)nc1Nc1cccc(C(F)(F)F)c1` belongs 25.8%.
As to `COc1cc2cc(Oc3ccc(NC(=O)Nc4ccc(F)c(C(F)(F)F)c4)cc3)c(C)nc2cc1OCCN1CCOCC1`, the growth is 14.8%.
To `COc1cc(CCCO)c(OC)c(OC)c1OC` belongs 118%.
To `O=C1CCC(C(=O)NCCNCCNC(=O)C2CCC(=O)N2)N1` (stereo not given) belongs 99.8%; to `S=C(c1cccs1)N1CCN(c2cccc(Cl)c2)CC1`, 99%.
To `COc1ccc2c(c1)C(C)Cc1c(ncnc1-n1c(C)nc3ccccc31)N2C` (stereo not given) belongs 33.9%; to `c1ccc(CO[C@H]2CO[C@H]3[C@@H]2OC[C@@H]3Oc2ccc(Nc3ncnc4ccsc34)cc2)cc1`, 84%.

The values above are taken from PubChem BioAssay (NCI).
